The structures appear in SMILES notation. Records with an inconclusive call do not appear. A call without a number means that no potency is given here. The source made the active and inactive calls. Calls come from the whole dose curve; as a rule, active = well fitted curve in either direction with a large enough effect (not every such curve was filed as active); inconclusive = small, poorly fitted or top-dose-only effect, or another doubt; inactive = flat fitted curve, though single readings scatter.

This assay deals with Mitogen-activated protein kinase 10 (Mus musculus) (UniProt Q61831). Put plainly: JNK3 AlphaScreen Assay (AID 530).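 Note: kinase came from lysate of stimulated human HepG2 cells.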 Conditions: JNK3 lysate, c-Jun phosphorylation; series mostly up to 57.1 µM. From the text: NIH Chemical Genomics Center [NCGC]
NIH Molecular Libraries Screening Centers Network [MLSCN]
The c-jun N-terminal kinase (JNK) family are serine/threonine protein kinases that phosphorylate c-jun, a component of the transcription factor […] (AP-1). JNK kinases are members of the mitogen-activated protein kinase family including the extracellular regulated kinases and p38 kinases. Three JNK genes (JNK 1, 2, and 3) have been identified in humans so far. JNK1 and JNK2 have a broad distribution and JNK3 is primarily found in neuronal tissues and cardiac myocytes.
JNK3 has been under consideration as a target for the treatment of neurodegenerative disorders. […] JNK pathway is also involved in pathological process in a mouse model of Parkinson's disease (Xia et al., 2001).
Given these potential tissue distributions and links to neuroprotection, JNK3 inhibitors should provide useful investigational tools to study the role of this kinase in several diseases including, arthritis, stroke, myocardial infarction, ischemic injury and Parkinson's disease.
A homogeneous AlphaScreen is developed to measure the activity of JNK3. AlphaScreen is a two bead-based proximity-dependent chemical energy transfer luminescent assay platform. The phosphorylation of a biotinylated c-jun substrate by JNK3 can be detected with an antibody raised against phosphorylated c-jun. This process brings streptavidin donor beads and Protein-A acceptor beads to within a proximity range of <200 nm, and subsequently lead a chemical luminescent reaction upon exciting donor beads with 680 nm laser excitation light. Inhibition of JNK3 activity by small molecules and subsequent decrease in the antibody binding to biotinylated c-jun could attenuate or abolish this chemical luminescent reaction.
Yang DD, Kuan CY, Whitmarsh AJ, Rincon M, Zheng TS, Davis RJ, Rakic P and Flavell RA (1997) Absence of excitotoxicity-induced apoptosis in the hippocampus of mice lacking the Jnk3 gene. Nature 389:865-870. [PMID: 9349820]
Herdegen T, Claret FX, Kallunki T, Martin-Villalba A, Winter C, Hunter T, and Karin M (1998) Lasting N-terminal phosphorylation of c-Jun and activation of c-Jun N-terminal kinases after neuronal injury. J.Neurosci. 18:5124-5135. [PMID: 9651196]
Xia XG, Harding T, Weller M, Bieneman A, Uney JB and Schulz JB (2001) Gene transfer of the JNK interacting protein-1 protects dopaminergic neurons in the MPTP model of Parkinson's disease. Proc.Natl.Acad.Sci.U.S.A. 98:10433-10438.
NCGC Assay Protocol Summary:
GST-cJun (1-79) (Stratagene, La Jolla CA, #205145) was biotnylated by PerkinElmer (PerkinElmer-BioSignalInc. Montreal, Canada) and was detectable by the streptavidin Donor beads. Anti-(phospho)cJun (Ser73) antibody was from UpState (Charlottesvilles, VA, #06-659). JNK3-containing lysates were generated from HepG2 cells and pre-activated by interleukin1-beta and tumor necrosis factor alpha. All reagents were stored at -20 C before using. Phosphorylated biotinylated-GST-cJun was recognized by Anti-(phospho)cJun (Ser73) antibody and this process brings acceptor and donor beads together. Therefore JNK3 phosphorylation of cJun can be measured by Alpha reading by EnVision (PerkinElmer, Boston, MA).
The composition of kinase buffer was (in mM) 20 tris- HCl (pH 7.6) 10 MgCl2, 1 DTT, and 0.1 Na3VO4 and 0.01% Tween-20. Beads were diluted in detection buffer containing (in mM) 20 tris-HCl (pH 7.7), 20 NaCl and 80 EDTA and 0.3% BSA. The assay was performed at room temperature. All compounds were screened as titrations from 0.6 nM to 46 uM final concentration. The assay was performed in 1536-well format (white solid bottom and untreated) as follows:
Sequence,Parameter,Value,Description
1,Reagent,3 uL,Biotin-GST-cJun, Anti-(phospho)cJun and pre-activated JNK3-containing lysates
2,Compound,23 nL,Final concentration was 0.6nM to 46uM
3,Time,15 minutes,Room Temperature
4,Reagent,1 uL,ATP final concentration 10uM
6,Reagent,0.5 uL,2ng/well bead mixture
[…]
For `CCN(CC)c1ncnc2c1ncn2[C@@H]1O[C@@H](COP(=O)(O)OP(=O)(O)C(Br)(Br)P(=O)(O)O)[C@H](O)[C@@H]1O`, the Potency entry is “inactive”.

In the case of `C#CCN[C@@H](C)Cc1ccccc1`, the Potency result was “inactive”.

As for `NC(=O)c1ccc(C(=O)Nc2ccc([As](=O)(O)O)cc2)cc1`, the activity change, negative = inhibition is 1.99% [at 11.4 µM] (inactive).

Turning to `CCCN1CC[C@@H]2c3cc(O)ccc3CC[C@H]21`, the Potency entry was “inactive”.

On to `O=[N+]([O-])c1ccccc1O`, for which the Potency entry was “inactive”.

Take `O=[As](O)(O)c1ccc2nc3cc([As](=O)(O)O)ccc3nc2c1`: the activity change, negative = inhibition was -2.18% [at 11.4 µM] (inactive).

As to `COc1ccccc1CN1CCCC2(CCN(C(=O)Oc3ccccc3)CC2)C1`, the Potency result was “inactive”.

Turning to `Cc1ccc(NC(=[OH+])c2cc3ccccc3cc2O)c(C)c1.Cc1ccc(NC(=[OH+])c2cc3ccccc3cc2O)c(C)c1.[Ni]`, the activity change, negative = inhibition is 1.02% [at 11.4 µM] (inactive).

For `NC1(P(=O)(O)O)CCCCC1`, the activity change, negative = inhibition is 5.68% [at 11.4 µM] (inactive).

As for `Nc1ccc(-c2ccccc2)cc1`, the Potency entry is “inactive”.

As for `Cc1c([C@@H](C)[C@H]2NC[C@H](C)C[C@@H]2O)ccc2c1C[C@@H]1[C@H]2CC=C2C[C@@H](O)CC[C@@]21C`, the activity change, negative = inhibition is -0.822% [at 11.4 µM] (inactive).

On to `Oc1c(Cl)cccc1Cl`, for which the Potency entry is “inactive”.

As to `C=CC(=O)OCCO`, the Potency result is “inactive”.

Consider `Nc1nc(N)c(N=Nc2ccc([As](=O)(O)O)cc2)c(=O)[nH]1`, for which the activity change, negative = inhibition is 5.04% [at 11.4 µM] (inactive).

With `CSc1ccc2c(c1)c(CCN)c(C)n2Cc1ccccc1Cl`, the activity change, negative = inhibition was -5.61% [at 11.4 µM] (inactive).

Take `Nc1ccc(S(=O)(=O)c2ccc(NCN3C(=O)NC(=O)C(=O)C3=O)cc2)cc1`: the activity change, negative = inhibition was 1.4% [at 11.4 µM] (inactive).

For the compound `Nc1ccc(Cc2ccc(N)c(Cl)c2)cc1Cl`, the Potency result is “inactive”.

With `CC[C@@](O)(C(=O)O)c1cc2n(c(=O)c1CO)Cc1cc3ccccc3nc1-2`, the activity change, negative = inhibition was 3.55% [at 11.4 µM] (inactive).

For `NS(=O)(=O)C[C-]1C=C[CH]([Sb-]([Cl])([Cl])([Cl])([Cl])[Cl])C=C1.c1ccncc1` (stereo not given), the activity change, negative = inhibition is 4.62% [at 11.4 µM] (inactive).

As for `COc1cc2c(cc1OC)[C@@]13CCN4CC5=CCO[C@H](CC(=O)O)[C@@H]([C@H]1N2)[C@H]5C[C@H]43`, the activity change, negative = inhibition is 4.42% [at 11.4 µM] (inactive).

For the compound `NNc1nncn1N`, the activity change, negative = inhibition is 3.94% [at 11.4 µM] (inactive).

For `CC(C)(C)C(O)(CCc1ccc(Cl)cc1)Cn1cncn1` (stereo not given), the Potency result is “inactive”.

As to `Oc1c(Cl)c(Cl)cc(Cl)c1Cl`, the Potency result was “inactive”.

For the compound `Nc1cc(Cl)cc(C(=O)O)c1Cl`, the Potency result was “inactive”.

As to `C[C@]12CC[C@@H]3[C@H](CCC4=CC(=O)CC[C@]43C)[C@]1(O)CC[C@@]2(O)C(=O)CO`, the activity change, negative = inhibition is 4.11% [at 11.4 µM] (inactive).

With `C[N+]1(C)C2CC(OC(=O)C(CO)c3ccccc3)CC1[C@@H]1O[C@H]21` (stereo not given in full), the Potency result is “inactive”.

For the compound `CSSC`, the Potency entry was “inactive”.

As to `CC(C)[C@@H](Br)C(=O)NCC(=O)O`, the activity change, negative = inhibition was 4.52% [at 11.4 µM] (inactive).

Consider `CN(C)C(=O)Nc1ccc(Cl)cc1`, for which the Potency entry was “inactive”.

In the case of `O=C(O)[C@H]1[O][Sb][O][C@@H](C(=O)O)C1O` (stereo not given in full), the activity change, negative = inhibition is -2.33% [at 11.4 µM] (inactive).

For the compound `O=C(O)Cc1ccc([N+](=O)[O-])cc1[N+](=O)[O-]`, the activity change, negative = inhibition was 4.4% [at 11.4 µM] (inactive).

As to `ClC(Cl)(Cl)C(Cl)(Cl)Cl`, the Potency entry is “inactive”.

`C=CC=O`: the Potency entry was “inactive”.

Regarding `Cc1ccccc1[N+](=O)[O-]`, the Potency entry is “inactive”.

On to `C[C@]12CN(CC[N+](C)(C)C)C[C@]1(C)[C@@H]1CC[C@@H]2O1`, for which the activity change, negative = inhibition is -2.5% [at 11.4 µM] (inactive).

`Oc1cc(Cl)c(Cl)c(Cl)c1Cl`: the Potency entry is “inactive”.

As to `CC1CC(=O)O1` (stereo not given), the Potency result is “inactive”.

`COc1cc2c(cc1O)C[C@@H]1c3c(cc(O)c(OC)c3-2)CCN1C`: the activity change, negative = inhibition is 4.75% [at 11.4 µM] (inactive).

For the compound `COC(=O)c1c(C)ccc2c(O)c3c(cc12)C(=O)c1c2c(cc(O)c1C3=O)[C@@]1(C)O[C@@](C)(O2)[C@@H](O)[C@H](N(C)C)[C@H]1O`, the activity change, negative = inhibition is -7.99% [at 11.4 µM] (inactive).

For `COc1ccc(C=O)cc1`, the Potency result was “inactive”.

Source of the values: PubChem BioAssay (NCATS).
